# Measurements published in PubChem BioAssay (NCATS).
# Results filed as inconclusive are left out. Calls of active or inactive are those of the source. Calls follow the shape of the dose curve; as a rule, active = well fitted cell-killing curve with a large enough effect; inconclusive = small, poorly fitted or top-dose-only effect, or effect the other way; inactive = no such curve, though single readings can be large or run the other way.
# Test: Quantitative High-Throughput drug screen in 47 multiple myeloma cell lines against the NCATS MIPE library collection: Karpas417_ECACC cell viability assay (AID 1918961)
# Conditions: Karpas417 myeloma viability, CellTiter-Glo ATP luminescence, 48 h; viability (% of DMSO): at 45.8 µM (top of the series) unless noted
# Text: PI: Beverly A. Mock Ph.D.
# Laboratory of Cancer Biology and Genetics,
# Center for Cancer Research, National Cancer Institute,
# National Institute of Health, Bethesda, Maryland
# Drug resistance and disease progression are common in multiple myeloma (MM) patients, underscoring the need for new therapeutic combinations. […] We hypothesized that effective combinations would reduce MYC expression and enhance p16 activity. […] These preclinical data identify potentially useful drug combinations for evaluation in drug-resistant MM and reveal potential mechanisms of combined drug sensitivity.
# Described herein is the primary MIPE qHTS used to cherrypick compounds. Validated compounds were then further tested for potential synergistic activiy.
# [1] Peat TJ, Gaikwad SM, Dubois W, Gyabaah-Kessie N, Zhang S, Gorjifard S, Phyo Z, Andres M, Hughitt VK, Simpson RM, Miller MA, Girvin AT, Taylor A, Williams D, D'Antonio N, Zhang Y, Rajagopalan A, Flietner E, Wilson K, Zhang X, Shinn P, Klumpp-Thomas C, McKnight C, Itkin Z, Chen L, Kazandijian D, Zhang J, Michalowski AM, Simmons JK, Keats J, Thomas CJ, Mock BA. Drug combinations identified by high-throughput screening promote cell cycle transition and upregulate Smad pathways in myeloma. Cancer Lett. 2023 Aug 1;568:216284. doi: 10.1016/j.canlet.2023.216284. Epub 2023 Jun 24. PMID: 37356470; PMCID: PMC10408729.
# SEQUENCE No. (e.g., 1, 2, 3, etc.); […] (e.g., Cells, Incubation, Reagent, etc.); VALUE and DESCRIPTION.
# 1; Cells; 5 uL; white, solid bottom 1536-well Greiner assay plate.
# 2; Compounds; 23 nL; Kalypsis pin tool (Wako USA) equipped with a 1536-well pin head to transfer to the assay plates.
# 3; Incubation; 48 hours; 37C incubation.
# 4; Reagent;5uL; CellTiter Glo (Promega).
# 5; Detector; 425V; Luminescence; Viewlux PerkinElmer.
# NOTES (numbers refer to Sequence numbers above)
# 1. The cell-based screening methods employed in this study were like those previously published. Briefly, the corresponding myeloma cell lines were screened in 1,536-well plates with 500 cells, 5-uL per well for inhibition of cell viability (assessed by measuring ATP levels with CellTiterGlo).
# 2. NCATS MIPE 4.0 library of approved and investigational drugs were added using the Kalypsis pin tool. Wells treated with DMSO only for 100% viability and media only wells for 0% viability were used as controls.
# 3. The assay plates were covered and incubated for 48 hours in a 37C, 5% CO2 incubator with controlled humidity.
# 4. After 48 hours, CellTilter-GloTM luminescent substrate mix (Promega) reagent was added to the assay plate and plates we incubated for 5 min at room temperature.
# 5. Signal was measured as median relative luminescence units on a ViewLux (PerkinElmer) multiplate reader.
# [1] Heske CM, Davis MI, Baumgart JT, Wilson K, Gormally MV, Chen L, Zhang X, Ceribelli M, Duveau DY, Guha R, Ferrer M, Arnaldez FI, Ji J, Tran HL, Zhang Y, Mendoza A, Helman LJ, Thomas CJ. Matrix Screen Identifies Synergistic Combination of PARP Inhibitors and Nicotinamide Phosphoribosyltransferase (NAMPT) Inhibitors in Ewing Sarcoma. Clin Cancer Res. 2017 Dec 1;23(23):7301-7311. doi: 10.1158/1078-0432.CCR-17-1121. Epub 2017 Sep 12. PMID: 28899971; PMCID: PMC6636827.
# Potency is read from the fitted curve at half-maximal effect.
Compound,viability (% of DMSO),Potency
O=C1[C@H](Cc2ccc(O)cc2)N2C(=O)CCN(C(=O)NCc3ccccc3)[C@H]2CN1Cc1cccc2ccccc12,140% (inactive),–
O=C1CCc2cc(OCCCCc3nnnn3C3CCCCC3)ccc2N1,113% (active),–
Cc1cc([C@@H](C)Nc2ccccc2C(=O)O)c2nc(N3CCOCC3)cc(=O)n2c1,5.47% [at 92.2 µM] (active),–
O=c1[nH]cnc2[nH]ncc12,93.1% (inactive),–
CC[C@H](Nc1ncnc2nc[nH]c12)c1nc2cccc(F)c2c(=O)n1-c1ccccc1,292% (inactive),–
COc1ccc2c3n(c(=NC(=O)c4cccnc4)nc2c1OC)CCN3,23.6% (inactive),–
Cn1cnc([N+](=O)[O-])c1Sc1ncnc2nc[nH]c12,50.4% (inactive),–
CS(=O)(=O)c1cccc(CNc2nc(Nc3ccc4c(c3)CCC(=O)N4)ncc2C(F)(F)F)c1,–,2640 nM (active)
CC[C@@H](C)[C@H](NC(=O)[C@H](CC1CCCCC1)NC(=O)c1ccno1)C(=O)N1CCC2(CCc3ccccc32)CC1,124% (active),–
COc1ccc(-c2ccc3c(N4CCOCC4)nc(N4C[C@@H](C)O[C@@H](C)C4)nc3n2)cc1CO,–,148 nM (active)
CCc1cncnc1N1CCN(Cc2nc3ccc(C(F)(F)F)cc3[nH]2)CC1,119% (inactive),–
COc1cc(F)c(F)c(Nc2ccc(I)cc2F)c1NS(=O)(=O)C1(C[C@H](O)CO)CC1,–,16600 nM (active)
CN(C)c1ccc(Nc2nc(N)n(C(=O)c3c(F)cccc3F)n2)cc1,–,1660 nM (active)
COc1c(Cl)cc2c([nH]c3cnccc32)c1NC(=O)c1cccnc1C,–,16600 nM (active)
O=C1CCCC2=C1C(c1[nH]ncc1Cl)N=C(Nc1nc3ccccc3o1)N2 (stereo not given),270% (inactive),–
COc1ccc(-c2c(-c3ccc(O)cc3O)n[nH]c2C)cc1,34.5% [at 92.2 µM] (active),–
NNCCc1ccccc1,84.9% (inactive),–
COc1ccc([C@@H]2CC(=O)c3c(O)cc(O[C@@H]4O[C@H](CO[C@@H]5O[C@@H](C)[C@H](O)[C@@H](O)[C@@H]5O)[C@@H](O)[C@H](O)[C@@H]4O)cc3O2)cc1O,113% (inactive),–
Cc1ccc(NC(=O)c2cccc(C(C)(C)C#N)c2)cc1Nc1ccc2ncn(C)c(=O)c2c1,–,187 nM (active)
CO[C@@H]1[C@H](N(C)C(=O)c2ccccc2)C[C@H]2O[C@]1(C)n1c3ccccc3c3c4c(c5c6ccccc6n2c5c31)C(=O)NC4,–,469 nM (active)

Compound,viability (% of DMSO),Potency
COCC(=O)NCC=Cc1ccc2ncnc(Nc3ccc(Oc4ccc(C)nc4)c(C)c3)c2c1,–,10500 nM (active)
CN1CCN(CCCN2c3ccccc3Sc3ccc(C(F)(F)F)cc32)CC1,113% (active),–
Nc1ncnc2nc(-c3ccc(N4CCOCC4)nc3)cc(-c3cccc(Br)c3)c12,144% (inactive),–
Fc1ccc(Cl)cc1-c1nc(Nc2ccncc2)c2nccnc2n1,93.2% (inactive),–
Cc1cc(-c2ccc(CC(=O)Nc3ccc(-c4cccnc4)cc3)cc2)ccn1,–,16600 nM (active)
S=C(NCc1ccc2c(c1)OCO2)N1CCN(c2ncnc3c2oc2ccccc23)CC1,–,4290 nM (active)
N[C@@H]1CONC1=O,54.4% (inactive),–
OC(CCN1CCCCC1)(c1ccccc1)C1CC2C=CC1C2 (stereo not given),135% (inactive),–
COc1nc(-c2ccc3c(c2)OCO3)n(-c2ccc(NC(=O)CSc3ccccc3)cc2)n1,138% (inactive),–
OC[C@H](Cc1ccccc1)Nc1nc(Oc2ccc3c(c2)CCC3)nc2c1ncn2Cc1ccc(-c2ccccc2)cc1,18% (inactive),–
CCN(CC)CCCC(C)Nc1ccnc2cc(Cl)ccc12 (stereo not given),–,52.6 nM (active)
CC(C)(N)C(=O)N[C@H](COCc1ccccc1)C(=O)N1CCC2(CC1)CN(S(C)(=O)=O)c1ccccc12,145% (inactive),–
Nc1ccc(S(=O)(=O)Nc2ccnn2-c2ccccc2)cc1,126% (inactive),–
CCOc1cc(C=C2C(=O)N(c3ccccc3)N=C2C)cc(Cl)c1OCC(=O)OC,–,8330 nM (active)
CCCc1nn(C)c2c(=O)[nH]c(-c3cc(S(=O)(=O)N4CCN(C)CC4)ccc3OCC)nc12,203% (inactive),–
COc1cc2nccc(Oc3ccc(NC(=O)NC4CC4)c(Cl)c3)c2cc1C(N)=O,266% (inactive),–
Cc1n[nH]c(C)c1Cc1sc2c(c1C(=O)N1C[C@H](O)CO1)c(=O)n(C)c(=O)n2CC(C)C,–,20.9 nM (active)
Cc1c(CCOc2ccc(C(=O)O)cc2)c2cc(Cl)ccc2n1C(c1ccccc1)c1ccccc1,133% (inactive),–
O=C(O)CCc1ccc(NCc2cccc(Oc3ccccc3)c2)cc1,120% (inactive),–
O=C(NOC[C@H](O)CO)c1ccc(F)c(F)c1Nc1ccc(I)cc1F,–,46.9 nM (active)
